Source: PubChem BioAssay
The source made the active and inactive calls.

Key:
[1] = A549 cell viability effects, profiling panel, calcein-AM fluorescence, 48 h, basal (AID 1162); conditions: higher = more signal
[2] = adipocyte viability effects, profiling panel, cell-based, 3T3-L1 adipocytes, calcein-AM fluorescence, 48 h, basal (AID 1163); conditions: 3T3-L1 adipocytes viability, higher = more signal
[3] = HepG2 cell viability effects, profiling panel, calcein-AM fluorescence, 48 h, basal (AID 1164); conditions: higher = more signal
[4] = MM1S cell viability effects, profiling panel, calcein-AM fluorescence, 48 h, basal (AID 1165); conditions: higher = more signal;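 also: viability of MM1S multiple myeloma cells under basal unstimulated conditions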
[5] = basal RPMI8226 viability, no added stimulus, profiling panel, cell-based, calcein-AM fluorescence, 48 h, PK04 Diversity Set (AID 1166); conditions: RPMI8226 myeloma viability, higher = more signal;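 also: cells grown under basal conditions without added stimulus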
[6] = basal HepG2 mitochondrial membrane potential changes, profiling panel, cell-based, JC-1 fluorescence, 24 h, 100 nL compound (AID 1167); conditions: higher = more signal
[7] = basal 3T3-L1 adipocyte mitochondrial potential changes, profiling panel, cell-based, JC-1 fluorescence, 3T3-L1 adipocytes, 24 h, 100 nL compound (AID 1168); conditions: JC-1 mitochondrial fluorescence, higher = more signal, called active from +8 up or from −8 down
[8] = basal RPMI8226 mitochondrial membrane potential changes, profiling panel, cell-based, JC-1 fluorescence, 24 h, 100 nL compound (AID 1169); conditions: RPMI8226 myeloma, JC-1 mitochondrial potential fluorescence, higher = more signal
[9] = basal MM1S mitochondrial membrane potential changes, profiling panel, cell-based, JC-1 fluorescence, 24 h, 100 nL compound (AID 1170); conditions: higher = more signal
[10] = A549 lung cancer cell viability effects, profiling panel, resazurin fluorescence, 24 h, PK04 Diversity Set (AID 1171); conditions: higher = more signal, called active from +8 up or from −8 down
Also: test concentration not given here.

| SMILES | z-score [1] | z-score [2] | z-score [3] | z-score [4] | z-score [5] | z-score [6] | z-score [7] | z-score [8] | z-score [9] | z-score [10] |
| --- | --- | --- | --- | --- | --- | --- | --- | --- | --- | --- |
| CCOC(=O)C[C@H]1[C@H](OC(=O)Cc2ccc3c(c2)OCO3)[C@@H](NC(=O)c2ccccc2)c2cc(OCCCO)ccc2N1C(=O)c1ccccc1 | -0.11 | 0.232 | 1.52 | -0.266 | 0.503 | 0.614 | 0.746 (inactive) | 0.684 | -0.96 | 0.323 (inactive) |
| COC(=O)[C@@]1(Cc2ccc(OC)cc2)[C@H]2c3cc(C(=O)N4CCCC4)n(CCc4ccc(O)c(OC)c4)c3C[C@H]2CN1C(=O)c1ccccc1 | -1.47 | 0.0048 | -0.0475 | -1.03 | -0.254 | -0.851 | -0.867 (inactive) | -0.167 | -0.563 | 1.05 (inactive) |
| O=C1C2C=CC(C(O)c3ccccn3)N(Nc3ccccc3)C2C(=O)N1c1ccccc1 (stereo not given) | 0.312 | -1.46 | 0.593 | 0.111 | -0.0462 | -0.568 | -0.467 (inactive) | -0.234 | -1.11 | -0.752 (inactive) |
| NC(=O)NCC#Cc1ccc2c(c1)[C@]1(C(=O)N2)[C@H](c2ccc(O)cc2)N2[C@H](c3ccccc3)[C@H](c3ccccc3)OC(=O)[C@H]2[C@@H]1C(N)=O | 0.233 | -1.07 | 0.705 | 0.669 | 1.23 | -0.538 | -0.06 (inactive) | -0.371 | -0.691 | -1.08 (inactive) |
| COc1cc(NN2C(C(O)c3ccc(I)cc3)C=CC3C(=O)N(C)C(=O)C32)cc(OC)c1OC (stereo not given) | -0.0595 | 0.459 | 0.196 | -0.07 | 0.24 | -0.461 | 0.0122 (inactive) | -0.335 | -0.311 | -1.42 (inactive) |
| O=C1C[C@@](C(=O)O)(c2ccc([N+](=O)[O-])cc2)[C@@H](c2ccc(CO)cc2)N1CC12CC3CC(CC(C3)C1)C2 | 0.0051 | 0.0068 | 0.313 | -1.49 | -2.4 | 0.609 | 0.473 (inactive) | -0.15 | -0.811 | 0.689 (inactive) |
| O=C1O[C@H](c2ccccc2)[C@H](c2ccccc2)N2[C@H]1[C@@H](C(=O)N1CCN(c3ncccn3)CC1)[C@]1(C(=O)Nc3ccc(C#CCCO)cc31)[C@H]2c1ccccc1OCCO | 1.09 | 0.569 | 0.313 | -0.445 | -2.95 | 0.308 | 0.488 (inactive) | -0.794 | -0.0117 | 1.92 (inactive) |
| O=C1NC(=O)C2C1C=CC(C(O)CCc1ccccc1)N2Nc1ccccn1 (stereo not given) | -1.58 | 0.0058 | 1.23 | 0.87 | 1.02 | -0.149 | -0.382 (inactive) | 0.282 | 0.228 | -1.72 (inactive) |
| COCCCNC(=O)[C@@]1(Cc2ccccc2I)c2ccccc2C(=O)N(Cc2ccccc2Cl)[C@H]1c1ccc(CO)cc1 | -0.119 | 0.39 | 0.9 | -0.36 | -0.503 | 1.29 | 0.781 (inactive) | -0.778 | 0.148 | 2.16 (inactive) |
| Cc1ccc(S[C@]2(C(=O)NCCN3CCOCC3)CC(=O)N(C3Cc4ccccc4C3)[C@@H]2c2ccc(CO)cc2)cc1 | -0.215 | -0.143 | -0.619 | -0.0655 | 0.0047 | 0.699 | 0.242 (inactive) | 0.794 | -0.0188 | 0.665 (inactive) |
| O=C1C2C=CC(C(O)c3cccc4ccccc34)N(Nc3ccccc3)C2C(=O)N1c1ccccc1 (stereo not given) | 0.112 | -1.54 | 0.22 | -0.624 | -1.52 | -1.09 | -0.209 (inactive) | -0.408 | -0.318 | -0.854 (inactive) |
| COC(=O)C(CC#Cc1ccc2c(c1)[C@]1(C(=O)N2)[C@H](c2ccc(OCCO)cc2)N2[C@H](c3ccccc3)[C@H](c3ccccc3)OC(=O)[C@H]2[C@@H]1C(=O)O)C(=O)OC | 1.88 | -0.0521 | 1.45 | 0.47 | -0.247 | -0.0694 | 0.222 (inactive) | -0.336 | 0.132 | 0.179 (inactive) |
| COCCOC(=O)N1C(=O)[C@@]2(c3cc(C#Cc4ccc(OC)cc4)ccc31)[C@H](C(=O)N1CCc3cc(OC)c(OC)cc3C1)[C@H]1C(=O)O[C@H](c3ccccc3)[C@H](c3ccccc3)N1[C@@H]2c1ccc(OCCO)cc1 | -0.403 | 1.41 | -1.13 | -0.0142 | -1.38 | -0.999 | 2.31 (inactive) | -0.223 | -0.919 | -0.0945 (inactive) |
| COC(=O)[C@@]1(Cc2ccc(OC)cc2)[C@H]2c3cc(C(=O)N4CCCC4)n(Cc4ccc(C)o4)c3C[C@H]2CN1C(=O)c1ccccc1 | -3.86 | -3.17 | -5.75 | -3.31 | -4.69 | -4.45 | 3.65 (inactive) | -0.815 | -2.9 | -7.08 (inactive) |
| C=C(COC)C(=O)CC[C@H](OC(=O)c1ccccc1-c1ccccc1C(=O)O)c1ccc(CO)o1 | -0.643 | -0.398 | -0.985 | 0.232 | -0.0416 | -1.01 | -0.345 (inactive) | 0.12 | 0.433 | -0.256 (inactive) |
